Paper PMC7862700, “An all-to-all approach to the identification of sequence-specific readers for epigenetic DNA modifications on cytosine”

How the values were obtained:
Test in all cases: DAPPL (digital affinity profiling via proximity ligation, sequencing); 10 mM Tris-HCl pH 7.5, 50 mM NaCl, 1 mM DTT, 4% glycerol, room temperature, 30 min; GST-TFs on glutathione beads, 16-mer random dsDNA library, 0.1% formaldehyde crosslink after washing; high values mean tight binding
Settings in all cases: protein: recombinant; tags: N-terminal GST; dsDNA, one strand shown
ELK1 = target: T1, ELK1 (Homo sapiens, UniProt P19419 1-428)
T1 sequence: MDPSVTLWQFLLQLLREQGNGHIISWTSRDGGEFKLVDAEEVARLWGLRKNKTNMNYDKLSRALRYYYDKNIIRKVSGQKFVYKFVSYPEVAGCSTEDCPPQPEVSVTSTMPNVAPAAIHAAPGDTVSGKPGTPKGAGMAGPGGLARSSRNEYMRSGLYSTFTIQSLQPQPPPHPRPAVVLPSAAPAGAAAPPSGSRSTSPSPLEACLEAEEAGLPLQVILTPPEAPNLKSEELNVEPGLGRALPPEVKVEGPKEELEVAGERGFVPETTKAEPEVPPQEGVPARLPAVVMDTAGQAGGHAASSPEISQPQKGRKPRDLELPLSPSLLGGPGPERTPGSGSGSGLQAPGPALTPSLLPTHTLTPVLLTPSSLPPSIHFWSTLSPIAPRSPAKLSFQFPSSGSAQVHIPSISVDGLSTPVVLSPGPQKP
Method in brief: (§1)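 GST fusions of human transcription factors were expressed in yeast and captured with glutathione beads. Once given DNA barcodes and pooled alongside a tag-only sample, they were incubated for 30 min at room temperature with 200 nmole of a random double-stranded 16-mer DNA library in Tris/NaCl/DTT/glycerol buffer, then washed, crosslinked (0.1% formaldehyde), proximity-ligated, PCR-amplified and sequenced on an Illumina NextSeq500. The binding signal of each hexamer is its read frequency for a factor divided by its frequency for the tag-only sample.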

GABPA = target: T2, GABPA (Homo sapiens, UniProt Q06546 1-454)
T2 sequence: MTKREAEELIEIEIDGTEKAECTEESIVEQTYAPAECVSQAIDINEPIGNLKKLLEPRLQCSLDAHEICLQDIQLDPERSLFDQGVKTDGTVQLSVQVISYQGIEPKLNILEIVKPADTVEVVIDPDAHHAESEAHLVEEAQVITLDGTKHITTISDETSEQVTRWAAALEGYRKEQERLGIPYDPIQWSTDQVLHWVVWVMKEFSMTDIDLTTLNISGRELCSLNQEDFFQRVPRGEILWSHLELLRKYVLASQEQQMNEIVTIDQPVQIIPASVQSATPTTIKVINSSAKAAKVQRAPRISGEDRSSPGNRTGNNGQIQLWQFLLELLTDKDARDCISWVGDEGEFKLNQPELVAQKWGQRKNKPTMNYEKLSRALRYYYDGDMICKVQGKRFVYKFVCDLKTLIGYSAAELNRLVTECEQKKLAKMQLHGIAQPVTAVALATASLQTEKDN
Method in brief: as §1

ERG = target: T3, ERG (Homo sapiens, UniProt P11308 1-479)
T3 sequence: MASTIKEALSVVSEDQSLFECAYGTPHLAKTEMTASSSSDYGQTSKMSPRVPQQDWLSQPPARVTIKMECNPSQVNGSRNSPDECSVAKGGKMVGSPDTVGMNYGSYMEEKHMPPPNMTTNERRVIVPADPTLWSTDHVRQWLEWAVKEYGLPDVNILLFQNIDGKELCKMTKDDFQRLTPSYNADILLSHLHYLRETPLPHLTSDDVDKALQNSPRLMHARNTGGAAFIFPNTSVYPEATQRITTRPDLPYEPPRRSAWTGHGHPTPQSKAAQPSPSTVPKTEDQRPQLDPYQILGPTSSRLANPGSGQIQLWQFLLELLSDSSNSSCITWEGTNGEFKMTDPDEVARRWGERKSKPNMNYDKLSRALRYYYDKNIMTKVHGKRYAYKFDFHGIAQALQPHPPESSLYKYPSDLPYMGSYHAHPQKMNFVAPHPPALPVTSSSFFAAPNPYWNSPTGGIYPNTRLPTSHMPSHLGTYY
Method in brief: as §1

SPIB = SPIB (Homo sapiens, UniProt Q01892 1-262)
Method in brief: as §1

ELK3 = target: T4, ELK3 (Homo sapiens, UniProt P41970 1-407)
T4 sequence: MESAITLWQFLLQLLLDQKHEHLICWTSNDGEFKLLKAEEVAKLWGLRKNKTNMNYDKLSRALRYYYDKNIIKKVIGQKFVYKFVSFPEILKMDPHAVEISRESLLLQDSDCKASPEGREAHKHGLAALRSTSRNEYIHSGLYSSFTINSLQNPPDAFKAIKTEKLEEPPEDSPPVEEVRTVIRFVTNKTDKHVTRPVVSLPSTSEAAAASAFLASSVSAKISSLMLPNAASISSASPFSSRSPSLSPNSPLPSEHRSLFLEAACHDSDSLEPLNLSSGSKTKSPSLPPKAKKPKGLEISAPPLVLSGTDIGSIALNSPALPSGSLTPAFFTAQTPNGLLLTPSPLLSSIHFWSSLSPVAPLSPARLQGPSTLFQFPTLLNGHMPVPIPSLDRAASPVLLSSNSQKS
Method in brief: as §1

ETV5 = ETV5 (Homo sapiens, UniProt P41161 1-510)
Method in brief: as §1

SPIC = target: T5, SPIC (Homo sapiens, UniProt Q8N5J4 1-248)
T5 sequence: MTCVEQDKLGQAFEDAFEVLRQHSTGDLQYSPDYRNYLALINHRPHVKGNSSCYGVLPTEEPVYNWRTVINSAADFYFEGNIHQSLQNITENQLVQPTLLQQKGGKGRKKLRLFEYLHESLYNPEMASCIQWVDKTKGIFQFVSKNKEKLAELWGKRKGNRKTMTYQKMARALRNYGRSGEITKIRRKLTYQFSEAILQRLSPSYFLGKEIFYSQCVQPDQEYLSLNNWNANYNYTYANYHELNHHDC
Method in brief: as §1

ELK4 = target: T6, ELK4 (Homo sapiens, UniProt P28324-2 1-405)
T6 sequence: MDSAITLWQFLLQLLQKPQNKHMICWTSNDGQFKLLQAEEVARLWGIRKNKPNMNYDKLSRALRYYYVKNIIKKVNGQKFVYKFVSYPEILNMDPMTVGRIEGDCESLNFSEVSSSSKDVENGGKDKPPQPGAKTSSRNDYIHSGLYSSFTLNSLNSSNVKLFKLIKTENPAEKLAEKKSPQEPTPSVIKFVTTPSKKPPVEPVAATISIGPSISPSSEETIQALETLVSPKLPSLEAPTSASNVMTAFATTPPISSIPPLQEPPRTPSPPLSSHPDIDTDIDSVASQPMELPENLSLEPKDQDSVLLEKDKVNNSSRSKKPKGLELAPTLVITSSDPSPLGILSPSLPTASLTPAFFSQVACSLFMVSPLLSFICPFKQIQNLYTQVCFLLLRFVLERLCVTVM
Method in brief: as §1

ETV1 = ETV1 (Homo sapiens, UniProt P50549 1-477)
Method in brief: as §1

ERF = target: T7, ERF (Homo sapiens, UniProt P50548 1-548)
T7 sequence: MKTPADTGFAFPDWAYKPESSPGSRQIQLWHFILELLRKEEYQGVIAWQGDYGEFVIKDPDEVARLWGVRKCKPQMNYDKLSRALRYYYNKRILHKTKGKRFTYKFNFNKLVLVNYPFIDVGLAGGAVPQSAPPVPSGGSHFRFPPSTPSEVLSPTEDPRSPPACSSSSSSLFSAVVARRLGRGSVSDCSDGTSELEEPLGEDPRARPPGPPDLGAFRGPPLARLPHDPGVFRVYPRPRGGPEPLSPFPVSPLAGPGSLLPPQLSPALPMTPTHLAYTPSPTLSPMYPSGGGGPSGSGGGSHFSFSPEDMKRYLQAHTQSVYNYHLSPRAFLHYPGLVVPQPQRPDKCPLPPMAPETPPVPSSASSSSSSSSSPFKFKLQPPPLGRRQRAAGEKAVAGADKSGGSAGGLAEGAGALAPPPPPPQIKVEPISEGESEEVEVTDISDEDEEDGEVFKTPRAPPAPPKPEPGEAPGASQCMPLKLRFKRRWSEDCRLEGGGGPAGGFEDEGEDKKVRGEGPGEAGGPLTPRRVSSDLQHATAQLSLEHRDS
Method in brief: as §1

ETS2 = target: T8, ETS2 (Homo sapiens, UniProt P15036 1-469)
T8 sequence: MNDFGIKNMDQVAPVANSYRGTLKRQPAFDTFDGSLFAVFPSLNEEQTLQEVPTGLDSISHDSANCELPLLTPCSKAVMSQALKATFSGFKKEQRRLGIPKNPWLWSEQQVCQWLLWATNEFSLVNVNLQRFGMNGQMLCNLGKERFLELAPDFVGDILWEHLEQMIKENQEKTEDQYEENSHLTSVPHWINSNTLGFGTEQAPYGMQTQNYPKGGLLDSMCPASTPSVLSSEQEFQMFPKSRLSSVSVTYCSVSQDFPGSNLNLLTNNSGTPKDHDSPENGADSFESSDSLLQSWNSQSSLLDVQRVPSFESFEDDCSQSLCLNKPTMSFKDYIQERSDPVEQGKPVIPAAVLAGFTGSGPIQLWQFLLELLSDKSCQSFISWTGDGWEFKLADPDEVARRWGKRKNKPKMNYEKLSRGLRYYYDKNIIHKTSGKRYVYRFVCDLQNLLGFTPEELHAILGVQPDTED
Method in brief: as §1

SPDEF = target: T9, SPDEF (Homo sapiens, UniProt O95238 1-335)
T9 sequence: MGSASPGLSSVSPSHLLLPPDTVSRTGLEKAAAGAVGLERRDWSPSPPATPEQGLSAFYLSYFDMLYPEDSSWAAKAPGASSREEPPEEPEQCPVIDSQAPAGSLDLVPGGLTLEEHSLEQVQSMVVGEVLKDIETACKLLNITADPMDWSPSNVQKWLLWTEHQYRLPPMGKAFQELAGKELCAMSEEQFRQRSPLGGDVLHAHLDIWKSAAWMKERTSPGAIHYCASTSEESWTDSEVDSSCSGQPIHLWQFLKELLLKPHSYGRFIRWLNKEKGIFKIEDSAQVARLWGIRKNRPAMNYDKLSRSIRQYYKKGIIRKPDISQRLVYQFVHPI
Method in brief: as §1

ETV7 = target: T10, ETV7 (Homo sapiens, UniProt Q9Y603 1-341)
T10 sequence: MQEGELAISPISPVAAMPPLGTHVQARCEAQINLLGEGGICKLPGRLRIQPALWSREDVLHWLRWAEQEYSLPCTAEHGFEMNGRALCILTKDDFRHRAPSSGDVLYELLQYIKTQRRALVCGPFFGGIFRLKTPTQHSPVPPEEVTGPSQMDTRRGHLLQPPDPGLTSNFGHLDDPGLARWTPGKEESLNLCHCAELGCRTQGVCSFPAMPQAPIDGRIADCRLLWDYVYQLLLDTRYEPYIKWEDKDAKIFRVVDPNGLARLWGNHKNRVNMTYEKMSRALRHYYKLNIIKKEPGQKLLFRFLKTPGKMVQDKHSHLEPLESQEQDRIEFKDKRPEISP
Method in brief: as §1

ETV3 = target: T11, ETV3 (Homo sapiens, UniProt P41162-2 1-143)
T11 sequence: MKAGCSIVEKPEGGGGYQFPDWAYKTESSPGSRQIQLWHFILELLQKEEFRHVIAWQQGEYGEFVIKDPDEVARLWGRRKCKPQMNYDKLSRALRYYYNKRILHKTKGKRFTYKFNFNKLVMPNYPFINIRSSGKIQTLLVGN
Method in brief: as §1

ETV6 = ETV6 (Homo sapiens, UniProt P41212 1-452)
Method in brief: as §1

ELF1 = ELF1 (Homo sapiens, UniProt P32519 1-619)
Method in brief: as §1

ETV3L = target: T12, ETV3L (Homo sapiens, UniProt Q6ZN32 1-361)
T12 sequence: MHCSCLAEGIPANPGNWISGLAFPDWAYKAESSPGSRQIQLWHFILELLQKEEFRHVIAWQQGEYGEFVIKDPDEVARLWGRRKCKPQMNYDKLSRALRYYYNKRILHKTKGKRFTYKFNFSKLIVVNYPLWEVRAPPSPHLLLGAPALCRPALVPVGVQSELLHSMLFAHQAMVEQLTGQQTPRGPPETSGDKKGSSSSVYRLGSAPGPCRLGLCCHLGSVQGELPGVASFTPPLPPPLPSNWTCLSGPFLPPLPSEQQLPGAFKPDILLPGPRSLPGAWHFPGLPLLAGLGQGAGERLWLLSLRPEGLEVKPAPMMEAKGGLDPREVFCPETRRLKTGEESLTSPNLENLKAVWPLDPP
Method in brief: as §1

Chain of ETV5 (P41161 whole entry): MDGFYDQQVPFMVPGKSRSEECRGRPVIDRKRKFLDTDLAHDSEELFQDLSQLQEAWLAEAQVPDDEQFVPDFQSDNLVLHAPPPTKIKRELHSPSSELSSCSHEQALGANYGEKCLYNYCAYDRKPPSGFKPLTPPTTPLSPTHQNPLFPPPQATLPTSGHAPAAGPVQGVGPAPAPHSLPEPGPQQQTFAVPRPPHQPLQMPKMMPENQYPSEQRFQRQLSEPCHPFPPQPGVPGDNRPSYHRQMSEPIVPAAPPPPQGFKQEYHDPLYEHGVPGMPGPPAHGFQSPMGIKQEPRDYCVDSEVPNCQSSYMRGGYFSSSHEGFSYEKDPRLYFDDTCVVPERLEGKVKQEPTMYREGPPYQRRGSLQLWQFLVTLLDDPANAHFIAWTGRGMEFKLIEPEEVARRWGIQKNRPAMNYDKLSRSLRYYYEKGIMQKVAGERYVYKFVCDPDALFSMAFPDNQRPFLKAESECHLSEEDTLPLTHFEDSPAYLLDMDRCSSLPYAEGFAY
Chain of SPIB (Q01892 whole entry): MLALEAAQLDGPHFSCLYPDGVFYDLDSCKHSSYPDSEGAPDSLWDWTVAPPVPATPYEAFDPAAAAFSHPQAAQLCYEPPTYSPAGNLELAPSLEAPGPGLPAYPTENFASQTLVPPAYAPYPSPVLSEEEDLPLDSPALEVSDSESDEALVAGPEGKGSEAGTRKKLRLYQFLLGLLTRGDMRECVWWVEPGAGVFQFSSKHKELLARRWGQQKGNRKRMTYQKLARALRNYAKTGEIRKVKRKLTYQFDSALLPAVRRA
Chain of ETV6 (P41212 whole entry): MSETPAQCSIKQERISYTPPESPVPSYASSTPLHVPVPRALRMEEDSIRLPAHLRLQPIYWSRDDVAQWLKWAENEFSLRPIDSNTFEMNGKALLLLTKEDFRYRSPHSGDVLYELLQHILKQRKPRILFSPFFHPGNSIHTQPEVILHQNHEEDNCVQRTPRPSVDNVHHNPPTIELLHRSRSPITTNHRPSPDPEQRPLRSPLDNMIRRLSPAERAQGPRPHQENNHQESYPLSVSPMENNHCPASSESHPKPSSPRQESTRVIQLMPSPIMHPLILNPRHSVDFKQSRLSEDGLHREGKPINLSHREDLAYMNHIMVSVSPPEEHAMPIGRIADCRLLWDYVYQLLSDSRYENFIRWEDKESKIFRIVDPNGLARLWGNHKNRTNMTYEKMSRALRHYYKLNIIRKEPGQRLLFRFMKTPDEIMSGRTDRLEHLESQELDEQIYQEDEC
Chain of ETV1 (P50549 whole entry): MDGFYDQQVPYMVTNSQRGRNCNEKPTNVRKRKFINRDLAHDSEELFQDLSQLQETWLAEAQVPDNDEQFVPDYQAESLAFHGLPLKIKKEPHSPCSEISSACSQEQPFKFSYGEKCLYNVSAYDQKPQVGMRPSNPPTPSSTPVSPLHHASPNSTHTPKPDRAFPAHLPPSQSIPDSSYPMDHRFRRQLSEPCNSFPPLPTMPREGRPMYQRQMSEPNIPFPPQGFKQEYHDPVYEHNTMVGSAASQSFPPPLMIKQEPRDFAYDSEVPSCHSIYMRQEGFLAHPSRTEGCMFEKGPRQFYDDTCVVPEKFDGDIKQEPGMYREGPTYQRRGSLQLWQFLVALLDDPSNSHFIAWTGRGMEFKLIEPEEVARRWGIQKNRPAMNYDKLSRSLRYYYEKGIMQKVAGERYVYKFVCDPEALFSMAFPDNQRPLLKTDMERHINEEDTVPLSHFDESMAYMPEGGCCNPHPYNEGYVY
Chain of ELF1 (P32519 whole entry): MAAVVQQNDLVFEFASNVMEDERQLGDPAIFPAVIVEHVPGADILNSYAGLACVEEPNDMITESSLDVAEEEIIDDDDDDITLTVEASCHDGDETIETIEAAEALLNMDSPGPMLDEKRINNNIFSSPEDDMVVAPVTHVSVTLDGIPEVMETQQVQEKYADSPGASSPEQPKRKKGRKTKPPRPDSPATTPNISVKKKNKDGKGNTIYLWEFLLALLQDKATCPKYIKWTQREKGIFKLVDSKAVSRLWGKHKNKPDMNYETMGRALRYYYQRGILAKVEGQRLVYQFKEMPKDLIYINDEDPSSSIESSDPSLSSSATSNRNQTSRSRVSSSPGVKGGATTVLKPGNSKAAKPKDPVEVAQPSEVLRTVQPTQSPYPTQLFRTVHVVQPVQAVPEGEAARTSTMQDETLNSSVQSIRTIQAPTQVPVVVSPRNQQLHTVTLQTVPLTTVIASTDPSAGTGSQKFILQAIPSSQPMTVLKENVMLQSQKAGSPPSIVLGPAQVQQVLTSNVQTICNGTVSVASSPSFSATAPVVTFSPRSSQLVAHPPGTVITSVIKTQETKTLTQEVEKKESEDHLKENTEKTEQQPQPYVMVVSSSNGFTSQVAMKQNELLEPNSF

AGCGTC
binding signal (ELK1): 1.05 fold enrichment (6-mer frequency, TF over GST control) | binding signal (GABPA): 1.07 fold enrichment (6-mer frequency, TF over GST control) | binding signal (ERG): 1.1 fold enrichment (6-mer frequency, TF over GST control) | binding signal (SPIB): 1.04 fold enrichment (6-mer frequency, TF over GST control) | binding signal (ELK3): 1.05 fold enrichment (6-mer frequency, TF over GST control) | binding signal (ETV5): 1.04 fold enrichment (6-mer frequency, TF over GST control) | binding signal (SPIC): 1.11 fold enrichment (6-mer frequency, TF over GST control) | binding signal (ELK4): 1.01 fold enrichment (6-mer frequency, TF over GST control) | binding signal (ETV1): 1.04 fold enrichment (6-mer frequency, TF over GST control) | binding signal (ERF): 1.07 fold enrichment (6-mer frequency, TF over GST control) | binding signal (ETS2): 1.02 fold enrichment (6-mer frequency, TF over GST control) | binding signal (SPDEF): 1.08 fold enrichment (6-mer frequency, TF over GST control) | binding signal (ETV7): 1.06 fold enrichment (6-mer frequency, TF over GST control) | binding signal (ETV3): 1.01 fold enrichment (6-mer frequency, TF over GST control) | binding signal (ETV6): 1.02 fold enrichment (6-mer frequency, TF over GST control)

TGGTCG
binding signal (GABPA): 1.08 fold enrichment (6-mer frequency, TF over GST control) | binding signal (ELF1): 1.02 fold enrichment (6-mer frequency, TF over GST control) | binding signal (SPIB): 1 fold enrichment (6-mer frequency, TF over GST control) | binding signal (ELK3): 1.11 fold enrichment (6-mer frequency, TF over GST control) | binding signal (ETV5): 1.06 fold enrichment (6-mer frequency, TF over GST control) | binding signal (SPIC): 1.13 fold enrichment (6-mer frequency, TF over GST control) | binding signal (ETV3L): 1 fold enrichment (6-mer frequency, TF over GST control) | binding signal (ETV3): 1 fold enrichment (6-mer frequency, TF over GST control)
